# Data taken from PubChem BioAssay (EPA / NIEHS).
# The source holds several records for some structures; these can differ, active in one and inactive in another. Active and inactive are the calls of the source. The calls were made as follows: active = hit-call score of the fitted dose curve at least 0.9, where 1 is the maximum; inactive = score below 0.9.
# Read-out: not listed separately
# Assay: CEETOX_H295R_DOC: CeeTox H295R High-throughput Steroidogenesis Assay for DOC (AID 2283439)
# Conditions: actives raise or lower the signal
# Outline: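 H295R adrenal cells prestimulated 48 h with 10 uM forskolin, then exposed 48 h to test chemical (0.1% DMSO final). Medium 11-deoxycorticosterone extracted with MTBE, quantified by HPLC-MS/MS; bidirectional fit versus DMSO baseline; MTT viability in same wells.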
# Chain of Fatty acid synthase (Homo sapiens) (P49327 whole entry, looked up): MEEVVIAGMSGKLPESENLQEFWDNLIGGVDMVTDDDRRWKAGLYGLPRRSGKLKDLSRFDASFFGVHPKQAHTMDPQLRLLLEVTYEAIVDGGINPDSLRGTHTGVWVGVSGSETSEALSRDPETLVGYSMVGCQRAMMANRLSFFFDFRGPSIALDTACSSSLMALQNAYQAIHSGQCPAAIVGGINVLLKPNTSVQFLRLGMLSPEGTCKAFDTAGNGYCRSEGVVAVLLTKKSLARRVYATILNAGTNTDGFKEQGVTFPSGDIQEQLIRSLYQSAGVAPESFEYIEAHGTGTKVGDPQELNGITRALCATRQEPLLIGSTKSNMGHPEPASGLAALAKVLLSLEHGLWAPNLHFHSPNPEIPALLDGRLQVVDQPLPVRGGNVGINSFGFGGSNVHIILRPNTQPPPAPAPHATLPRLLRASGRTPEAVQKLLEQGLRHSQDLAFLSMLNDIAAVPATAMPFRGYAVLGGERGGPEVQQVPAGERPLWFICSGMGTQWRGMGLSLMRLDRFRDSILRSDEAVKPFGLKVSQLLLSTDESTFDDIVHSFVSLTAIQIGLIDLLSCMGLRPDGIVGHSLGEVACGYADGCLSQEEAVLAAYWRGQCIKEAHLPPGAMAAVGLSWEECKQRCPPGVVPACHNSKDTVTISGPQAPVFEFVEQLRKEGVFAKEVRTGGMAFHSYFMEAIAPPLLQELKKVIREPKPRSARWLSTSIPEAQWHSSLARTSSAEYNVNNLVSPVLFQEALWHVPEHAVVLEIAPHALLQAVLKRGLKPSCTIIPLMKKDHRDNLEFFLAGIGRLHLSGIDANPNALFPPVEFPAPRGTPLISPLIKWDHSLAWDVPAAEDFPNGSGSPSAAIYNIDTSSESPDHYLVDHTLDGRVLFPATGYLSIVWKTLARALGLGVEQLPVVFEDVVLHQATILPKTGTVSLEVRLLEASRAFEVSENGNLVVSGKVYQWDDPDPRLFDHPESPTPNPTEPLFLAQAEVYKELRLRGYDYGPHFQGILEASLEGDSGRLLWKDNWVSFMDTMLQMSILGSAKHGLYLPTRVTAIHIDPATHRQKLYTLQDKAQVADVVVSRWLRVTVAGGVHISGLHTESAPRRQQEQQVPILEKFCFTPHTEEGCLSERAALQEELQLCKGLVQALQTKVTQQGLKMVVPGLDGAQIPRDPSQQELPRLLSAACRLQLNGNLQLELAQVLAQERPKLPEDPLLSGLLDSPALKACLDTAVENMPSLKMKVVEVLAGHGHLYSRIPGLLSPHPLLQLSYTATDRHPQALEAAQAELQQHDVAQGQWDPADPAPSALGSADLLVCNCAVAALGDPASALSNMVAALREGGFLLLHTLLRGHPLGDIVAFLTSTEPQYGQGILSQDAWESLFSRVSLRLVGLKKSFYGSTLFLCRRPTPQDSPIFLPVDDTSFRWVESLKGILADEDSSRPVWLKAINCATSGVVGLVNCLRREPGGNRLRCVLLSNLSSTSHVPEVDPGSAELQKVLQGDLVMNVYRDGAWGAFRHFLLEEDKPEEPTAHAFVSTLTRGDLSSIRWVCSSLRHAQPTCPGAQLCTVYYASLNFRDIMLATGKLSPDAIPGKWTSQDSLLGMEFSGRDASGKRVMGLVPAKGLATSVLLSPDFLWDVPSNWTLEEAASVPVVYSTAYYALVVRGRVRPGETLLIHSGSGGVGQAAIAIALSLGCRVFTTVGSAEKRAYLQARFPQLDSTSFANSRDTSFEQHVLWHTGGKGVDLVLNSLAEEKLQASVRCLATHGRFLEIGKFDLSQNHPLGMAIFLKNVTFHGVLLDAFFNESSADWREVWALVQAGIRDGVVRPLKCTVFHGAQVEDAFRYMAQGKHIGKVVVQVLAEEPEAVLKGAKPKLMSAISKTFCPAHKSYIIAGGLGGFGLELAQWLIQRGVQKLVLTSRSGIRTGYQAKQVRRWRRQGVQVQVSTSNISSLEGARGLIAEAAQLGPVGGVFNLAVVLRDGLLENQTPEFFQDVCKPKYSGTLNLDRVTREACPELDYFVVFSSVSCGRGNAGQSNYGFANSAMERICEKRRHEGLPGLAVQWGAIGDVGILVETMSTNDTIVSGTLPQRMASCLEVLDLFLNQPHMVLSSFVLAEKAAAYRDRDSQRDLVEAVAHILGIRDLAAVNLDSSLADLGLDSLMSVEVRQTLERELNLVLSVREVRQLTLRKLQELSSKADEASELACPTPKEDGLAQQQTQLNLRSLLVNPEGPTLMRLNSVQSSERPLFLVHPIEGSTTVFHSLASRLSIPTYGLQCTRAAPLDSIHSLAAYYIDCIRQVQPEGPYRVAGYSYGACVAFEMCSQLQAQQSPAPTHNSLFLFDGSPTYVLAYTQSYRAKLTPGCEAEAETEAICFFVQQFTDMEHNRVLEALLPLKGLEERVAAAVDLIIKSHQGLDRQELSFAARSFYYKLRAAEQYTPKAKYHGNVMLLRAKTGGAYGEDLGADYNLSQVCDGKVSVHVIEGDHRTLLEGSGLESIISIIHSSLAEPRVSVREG
SMILES,outcome,AC50
CC(=O)c1ccc2ccccc2c1,inactive,
CC=CC(=O)C1=C(C)C=CCC1(C)C,inactive,
C#C[C@]1(O)CC[C@H]2[C@@H]3CCc4cc(O)ccc4[C@H]3CC[C@@]21C,inactive,
CC(C)(C)c1cccc(O)c1,inactive,
COc1ccc2[nH]cc(CCNC(C)=O)c2c1,inactive,
OCCCO,inactive,
C[C@]12CC[C@@H]3c4ccc(O)cc4CC[C@H]3[C@@H]1CC[C@@H]2O,,3.8 µM (active)
CCCCCC(=O)O[C@]1(C(C)=O)CC[C@H]2[C@@H]3CCC4=CC(=O)CC[C@]4(C)[C@H]3CC[C@@]21C,inactive,
O=C(c1ccc(OCCN2CCCCC2)cc1)c1c(-c2ccc(O)cc2)sc2cc(O)ccc12,inactive,
O=c1cc(-c2ccc(O)cc2)oc2cc(O)cc(O)c12,,7.72 µM (active)
O=C(OCc1ccccc1)c1ccccc1O,inactive,
CCCCCCCCCCCCN1CCOCC1,,0.549 µM (active)
CC(=N[Si](C)(C)C)O[Si](C)(C)C,inactive,
c1coc(CNc2ncnc3nc[nH]c23)c1,inactive,
CCCc1ccc(O)cc1,inactive,
CC/C(=C(\c1ccccc1)c1ccc(OCCN(C)C)cc1)c1ccccc1,inactive,0.222 µM (active)
c1ccc(OCCOc2ccccc2)cc1,inactive,

# Read-out: not listed separately
# Assay: CEETOX_H295R_ESTRADIOL: CeeTox H295R High-throughput Steroidogenesis Assay for Estradiol (AID 2283440);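 also: estradiol secreted into medium quantified by LC-MS/MS after dansyl derivatisation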
# Conditions: actives raise or lower the signal
# Outline: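 H295R cells pre-stimulated 48 h with 10 uM forskolin, then exposed 48 h to chemical in 0.1% DMSO. Medium estradiol quantified by MTBE extraction, dansyl derivatisation and HPLC-MS/MS; bidirectional fit versus DMSO; MTT viability required >/=70%.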
SMILES,outcome,AC50
CC(=O)c1ccc2ccccc2c1,inactive,
OCC=Cc1ccccc1,inactive,
COc1ccc2[nH]cc(CCNC(C)=O)c2c1,inactive,
OCCCO,inactive,
CCCCCC(=O)O[C@]1(C(C)=O)CC[C@H]2[C@@H]3CCC4=CC(=O)CC[C@]4(C)[C@H]3CC[C@@]21C,,13.4 µM (active)
O=C(OCc1ccccc1)c1ccccc1O,inactive,
CCCCCCCCCCCCN1CCOCC1,inactive,
CCCc1ccc(O)cc1,inactive,
CC(=O)C1=C(C)[C@@H]2C[C@@]3(C1)[C@H](C)CC[C@H]3C2(C)C,inactive,
c1ccc(OCCOc2ccccc2)cc1,inactive,

# Read-out: not listed separately
# Assay: CEETOX_H295R_ESTRONE: CeeTox H295R High-throughput Steroidogenesis Assay for Estrone (AID 2283441);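 also: estrone secreted into medium measured by LC-MS/MS after dansyl derivatization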;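 as to AC50: human adrenal H295R cells prestimulated with forskolin for two days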
# Conditions: actives raise or lower the signal
# Outline: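 H295R cells; 48 h forskolin (10 uM) prestimulation; 48 h compound exposure, 0.1% DMSO final. Medium estrone: MTBE extraction, dansyl derivatization, HPLC-MS/MS. Bidirectional fit vs DMSO.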
SMILES,outcome,AC50
CC(=O)c1ccc2ccccc2c1,inactive,
OCC=Cc1ccccc1,inactive,
COc1ccc2[nH]cc(CCNC(C)=O)c2c1,inactive,
OCCCO,inactive,
CCCCCC(=O)O[C@]1(C(C)=O)CC[C@H]2[C@@H]3CCC4=CC(=O)CC[C@]4(C)[C@H]3CC[C@@]21C,,13.2 µM (active)
O=C(OCc1ccccc1)c1ccccc1O,inactive,
CCCCCCCCCCCCN1CCOCC1,inactive,
CCCc1ccc(O)cc1,inactive,
CC(=O)C1=C(C)[C@@H]2C[C@@]3(C1)[C@H](C)CC[C@H]3C2(C)C,inactive,
c1ccc(OCCOc2ccccc2)cc1,inactive,

# Read-out: not listed separately
# Assay: CEETOX_H295R_PROG: CeeTox H295R High-throughput Steroidogenesis Assay for Progesterone (PROG) (AID 2283442);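 as to AC50: human H295R adrenal cells primed with 10 µM forskolin before dosing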
# Conditions: actives raise or lower the signal
# Outline: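 H295R adrenal cells prestimulated 48 h with 10 uM forskolin, then exposed 48 h to test chemical in 0.1% DMSO. Progesterone in medium quantified by HPLC-MS/MS after MTBE extraction; viability checked by MTT in same wells.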
SMILES,outcome,AC50
CC(=O)c1ccc2ccccc2c1,inactive,
CC=CC(=O)C1=C(C)C=CCC1(C)C,inactive,
C#C[C@]1(O)CC[C@H]2[C@@H]3CCc4cc(O)ccc4[C@H]3CC[C@@]21C,,0.372 µM (active)
OCC=Cc1ccccc1,inactive,
CC(C)(C)c1cccc(O)c1,inactive,
COc1ccc2[nH]cc(CCNC(C)=O)c2c1,,20 µM (active)
OCCCO,inactive,
C[C@]12CC[C@@H]3c4ccc(O)cc4CC[C@H]3[C@@H]1CC[C@@H]2O,,5 µM (active)
CCCCCC(=O)O[C@]1(C(C)=O)CC[C@H]2[C@@H]3CCC4=CC(=O)CC[C@]4(C)[C@H]3CC[C@@]21C,,4.56 µM (active)
O=C(c1ccc(OCCN2CCCCC2)cc1)c1c(-c2ccc(O)cc2)sc2cc(O)ccc12,inactive,
O=C(OCc1ccccc1)c1ccccc1O,,50 µM (active)
CCCCCCCCCCCCN1CCOCC1,,0.304 µM (active)
CC(=N[Si](C)(C)C)O[Si](C)(C)C,inactive,
c1coc(CNc2ncnc3nc[nH]c23)c1,inactive,
CCCc1ccc(O)cc1,inactive,
CC/C(=C(\c1ccccc1)c1ccc(OCCN(C)C)cc1)c1ccccc1,inactive,0.141 µM (active)
CC(=O)C1=C(C)[C@@H]2C[C@@]3(C1)[C@H](C)CC[C@H]3C2(C)C,inactive,
c1ccc(OCCOc2ccccc2)cc1,,14.3 µM (active)

# Read-out: Tumor necrosis factor receptor superfamily member 6 (Homo sapiens) (UniProt P25445)
# Assay: LTEA_HepaRG_FAS: Life Technologies and Expression Analysis (LTEA) Assay for Fas cell surface death receptor (FAS) using HepaRG (AID 2283447)
# Conditions: mRNA level, 48 h; actives raise or lower the signal
# Outline: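 FAS transcript level was measured by TaqMan qRT-PCR against three housekeeping genes after 48 h chemical exposure. Cells were HepaRG, 0.5% DMSO vehicle, with a top concentration of 100 uM and half-log dilutions over eight points, in duplicate.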
SMILES,outcome,AC50
C#C[C@]1(O)CC[C@H]2[C@@H]3CCc4cc(O)ccc4[C@H]3CC[C@@]21C,inactive,
COC(=O)c1ccc(C(=O)OC)cc1,inactive,
C[C@]12CC[C@@H]3c4ccc(O)cc4CC[C@H]3[C@@H]1CC[C@@H]2O,inactive,
O=C(c1ccc(OCCN2CCCCC2)cc1)c1c(-c2ccc(O)cc2)sc2cc(O)ccc12,inactive,
CCCCOCCOCCO,inactive,
CC/C(=C(\c1ccccc1)c1ccc(OCCN(C)C)cc1)c1ccccc1,inactive,71.4 µM (active)
C=C(C)C(N)=O,inactive,

# Read-out: Fatty acid synthase (Homo sapiens) (UniProt P49327)
# Assay: LTEA_HepaRG_FASN: Life Technologies and Expression Analysis (LTEA) Assay for Fatty Acid Synthase (FASN) using HepaRG (AID 2283448)
# Conditions: mRNA level, 48 h; actives raise or lower the signal
# Protocol: LTEA_HepaRG is a cell based, multiplexed-readout assay that uses HepaRG, a human liver cell line, with measurements taken at 48 hours after chemical dosing on a 96-well plate.LTEA_HepaRG_FASN is one of 102 assay component(s) measured in the LTEA HepaRG cell culture assay. It is a marker of Steatosis.Data from the assay component LTEA_HepaRG_FASN was analyzed into 1 endpoint. This assay endpoint, LTEA_HepaRG_FASN, was analyzed with bidirectional fitting relative to DMSO as the negative control and baseline of activity. Using a type of inducible reporter, measures of mRNA induction for gain or loss-of-signal activity can be used to understand regulation of transcription factor activity. To generalize the intended target to other relatable targets, this assay endpoint is annotated to the lyase intended target family, where the subfamily is fatty acid synthase.
# A total of 1060 chemcials from the ToxCast library were tested in eight-point concentration-response experiments. Cell culture and cytotoxicity assays were conducted at Thermo Fisher Scientific's Custom Services facility (Madison, WI). A single lot of human HepaRG cells (Thermo Fisher Scientific, Frederick, MD) was used for the cell culture experiments. 96-well format collagen type I coated plates of human HepaRG cells were prepared using established methods. Briefly, cryopreserved HepaRG cells were thawed, plated at a density of approximately 100,000 cells/well in HepaRG Thaw, Plate, and General Purpose media (HPRG770, Thermo Fisher Scientific), and incubated for 48 hours. 0.5% DMSO was selected as vehicle control to balance the requisite need of DMSO in HepaRG cultures to maintain differentiation (for example, baseline metabolism, proportions of hepatocytes vs. cholangiocytes), while enabling further hepatic receptor pathway activation (for example, PXR and CAR) in response to chemical exposure. 48 hours after plating, the culture medium was replaced with HepaRG Serum-Free Incudtion Media. Cells were exposed to each test chemical in duplicate and maintained in CO2 incubators for another 48 hours. Chemical plates were thawed to room temperature and 200x concentrations of treatment groups were prepared. 8-point conentration-reponse curves were made with the highest exposure at 100 uM, followed by half-log dilutions, all in 0.5% DMSO. Each test plate contained variouse controls, induction positive controls (1mM phenobarbital), cytotoxicity positive controls ([…] aflatoxin B1), vehicle controls (0.5% DMSO), and total lysis controls (0.5% DMSO). Cell morphology images were taken using an Essen IncuCyte FLR automated microscope, with six 96-well plates imaged in about 24 minutes. Images were captured and exported and JPEG files. Spent culture media was transfered to black-well plates for the LDH assay, and remaining media was sorted at -80 C for later use. Cells were treated with RLT buffer and frozen until shipped for gene expression analysis. Total RNA was isolated from the cell suspension in 75 uL of Buffer RLT (Qiagen, Germantown, MD 20874) by Quintiles/Expression Analysis (Durham, NC) using a custom isolation procedure. Total RNA from each plate well was transferred to a preamplification plate. Fluidigm's 96.96 Dynamic ArrayTM (Fluidigm, Amsterdam, the Netherlands) technology was used for gene expression analyses by quantitative reverse transcription polymerase chain reaction (qRT-PCR, performed by Quintiles/Expression Analysis, Durham, NC)89. Standard TaqManTM Assays (Applied Biosystems/ThermoFisher Scientific, Foster City, CA) were used to assess the expression of 93 genes selected based on their selectivity and sensitivity to important hepatic receptors known to be modulated by environmental chemicals; importance in human hepatocyte functionality; and hepatotoxicity. […]
row,SMILES,outcome
1,C#C[C@]1(O)CC[C@H]2[C@@H]3CCc4cc(O)ccc4[C@H]3CC[C@@]21C,inactive
2,COC(=O)c1ccc(C(=O)OC)cc1,inactive
3,C[C@]12CC[C@@H]3c4ccc(O)cc4CC[C@H]3[C@@H]1CC[C@@H]2O,inactive
4,O=C(c1ccc(OCCN2CCCCC2)cc1)c1c(-c2ccc(O)cc2)sc2cc(O)ccc12,inactive
5,CCCCOCCOCCO,inactive
6,CC/C(=C(\c1ccccc1)c1ccc(OCCN(C)C)cc1)c1ccccc1,inactive
7,C=C(C)C(N)=O,inactive
